Reference: PubChem BioAssay (NCATS)
Inconclusive results are not listed. Entries that show only a call come without a potency. Unmarked numbers belong to inactive results. Activity calls are given as the source filed them. Unless noted, calls come from the whole dose curve; as a rule, active = well fitted curve in the direction sought with a large enough effect in the repeat runs; inconclusive = weak or mixed curves; inactive = no such curve, though single readings can be large; an effect the other way counts as inactive or inconclusive.

Experiments:
[1] = target: Calcium and integrin-binding protein 1 (Homo sapiens) (UniProt Q99828); test: Primary qHTS for Identification of Calcium Integrin Binding Protein 1 (CIB1) Competitor (AID 1508620; active = well fitted curve in the direction sought with a large enough effect; an effect the other way counts as inactive or inconclusive;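 note: GST tagged CIB1 binding a fluorescein labelled alphaIIb integrin peptide tracer; top concentration of the series differs between compounds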); details: CIB1-GST / FITC-alphaIIb peptide fluorescence polarization; series mostly up to 114 µM
Outline: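 CIB1-GST (1 uM final) and compound incubated 15 min at room temperature before adding FITC-alphaIIb peptide tracer (100 nM final). Competition for binding read by fluorescence polarization (ex 480, em 540) after another 15 min at room temperature.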

[2] = target: Cytochrome P450 2D6 (Homo sapiens) (UniProt P10635); test: Cytochrome P450 family 2 subfamily D member 6 (CYP2D6) small molecule antagonists: luciferase biochemical (cell-free) qHTS assay (AID 1645840); details: P450-Glo CYP2D6 enzyme, luciferin luminescence, 1 h; series mostly up to 57.4 µM; note: nearly all actives have a fitted effect of over 55% in size; note: potency is the fitted concentration of half-maximal effect
Outline: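 P450-Glo luminescent screen: recombinant CYP2D6 enzyme–proluciferin substrate mix preincubated with compound 10 min at room temperature, then NADPH regeneration added for 1 h at room temperature. Detection reagent added for 20 min; luciferin light read as relative luminescence units.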

Cytochrome P450 2D6 (Homo sapiens), sequence (P10635 whole entry, looked up): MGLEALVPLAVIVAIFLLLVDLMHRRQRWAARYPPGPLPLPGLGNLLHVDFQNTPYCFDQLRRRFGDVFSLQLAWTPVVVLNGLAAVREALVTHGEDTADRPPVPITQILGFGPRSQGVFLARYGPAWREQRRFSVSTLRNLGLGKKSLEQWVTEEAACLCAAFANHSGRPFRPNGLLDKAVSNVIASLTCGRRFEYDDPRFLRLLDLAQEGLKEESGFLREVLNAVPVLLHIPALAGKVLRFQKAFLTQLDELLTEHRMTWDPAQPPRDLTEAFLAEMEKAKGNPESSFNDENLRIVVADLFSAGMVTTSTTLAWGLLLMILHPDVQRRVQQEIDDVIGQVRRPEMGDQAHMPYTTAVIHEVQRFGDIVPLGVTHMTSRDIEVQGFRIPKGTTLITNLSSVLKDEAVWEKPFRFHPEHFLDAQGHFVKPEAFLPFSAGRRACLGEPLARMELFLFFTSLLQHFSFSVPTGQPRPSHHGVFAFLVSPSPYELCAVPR
Calcium and integrin-binding protein 1 (Homo sapiens), sequence (Q99828 whole entry, looked up): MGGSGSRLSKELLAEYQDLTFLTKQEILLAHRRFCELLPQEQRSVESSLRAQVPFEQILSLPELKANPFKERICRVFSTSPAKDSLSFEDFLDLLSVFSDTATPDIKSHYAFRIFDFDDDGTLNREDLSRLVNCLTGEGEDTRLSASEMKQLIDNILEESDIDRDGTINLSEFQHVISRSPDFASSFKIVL

## Cc1nc2c(C(F)(F)F)cccc2nc1-c1ccc(-c2cccc(S(C)(=O)=O)c2)cc1
[1]
  Potency: inactive
[2]
  Potency: inactive

## CC1(C)OC[C@H](NC(=O)Nc2ccc(Br)cc2Br)[C@H](c2ccccc2)O1
[1]
  Potency: inactive
[2]
  Potency: inactive

## Cc1cc(Nc2nc(-c3ccccc3)nc3ccccc23)n[nH]1
[1]
  Potency: inactive
[2]
  Potency: inactive

## CCc1cnc(N2CCC(c3nc(COc4ccc(-n5cnnn5)cc4)cs3)CC2)nc1
[1]
  Potency: inactive
[2]
  Potency: inactive

## O=C(CNC(=O)c1cccc(C(F)(F)F)c1)N[C@@H]1CCN(Cc2ccc(Cl)cc2)C1
[1]
  Potency: inactive
[2]
  Potency: 53.5 nM (active)

## C[C@@H](N[C@H]1CCCC[C@@H]1NC(=O)c1ccc(Cl)cc1)c1cccc2ccccc12
[1]
  Potency: inactive
[2]
  Potency: 756 nM (active)

## CCOc1cccc(NC(=O)c2ccc(N3CCCC3)c(C(F)(F)F)c2)c1
[1]
  Potency: inactive
[2]
  Potency: inactive

## O=C(NCC1(c2nc(-c3ccccc3)cs2)CCOCC1)c1cccc(-c2noc(C(F)(F)F)n2)c1
[1]
  Potency: inactive
[2]
  Potency: inactive

## CC(C)c1cccc(C(C)C)c1NC(=O)Nc1ccc(Sc2ccc([N+](=O)[O-])cc2)cc1
[1]
  Potency: inactive
[2]
  Potency: inactive

## FC(F)(F)c1ccccc1-c1cc(C(F)(F)F)c2nc(C3=NOC4(CCCCC4)C3)[nH]c2c1
[1]
  Potency: inactive
[2]
  Potency: inactive

## CC(=O)c1ccc2c(c1)[C@H](NC(=O)c1ccc(F)c(Cl)c1)[C@H](O)C(C)(C)O2
[1]
  Potency: inactive
[2]
  Potency: 674 nM (active)

## CNC1CN(c2ccc3c(=O)c(C(=O)O)cn(-c4nccs4)c3n2)CC1OC (centres undefined)
[1]
  Potency: inactive
[2]
  activity change, negative = inhibition: 16.1% [at 11.5 µM]

## CC(C)(Cc1ccccc1)NCC(O)c1ccc(O)c(NS(C)(=O)=O)c1 (centres undefined)
[1]
  Potency: inactive
[2]
  Potency: 3790 nM (active)

## C=CCCN1CCC2(CC1)CN(C(=O)c1c(F)cccc1F)c1ccc(Cl)cc12
[1]
  Potency: inactive
[2]
  Potency: 19 nM (active)

## N#Cc1cc(C2=Nc3ccc(Br)cc3NC(=O)C2)ccn1
[1]
  Potency: inactive
[2]
  Potency: 477 nM (active)

## CC(C)(C)OC(=O)c1ncn2c1C(C)(C)Nc1ccccc1-2
[1]
  Potency: inactive
[2]
  Potency: inactive

## CN1CCN(c2ccc(OC(F)(F)F)c(Nc3ncc4c(n3)-c3c(c(C(N)=O)nn3CCO)CC4)c2)CC1
[1]
  Potency: inactive
[2]
  Potency: inactive

## O=C(COc1ccc2ccccc2c1Br)Nc1cccnc1
[1]
  Potency: inactive
[2]
  Potency: 301 nM (active)

## Cn1cc(-c2ccc(S(=O)(=O)n3ccc(/C=C/C(=O)Nc4ccccc4N)c3)cc2)cn1
[1]
  Potency: inactive
[2]
  Potency: 2680 nM (active)

## Cc1cc(C(=O)Nc2cc(Nc3ccc4c(/C=C/c5ccccn5)n[nH]c4c3)ccc2F)n(C)n1
[1]
  Potency: inactive
[2]
  Potency: 7560 nM (active)

## CNc1cc2[nH]c(=O)n(-c3ccc(NC(=O)NS(=O)(=O)c4ccc(Cl)s4)cc3)c(=O)c2cc1F
[1]
  Potency: inactive
[2]
  Potency: inactive

## Cn1ncnc1[C@@H]1c2n[nH]c(=O)c3cc(F)cc(c23)N[C@H]1c1ccc(F)cc1
[1]
  Potency: inactive
[2]
  Potency: inactive
